In all, about 2,500 compounds went through this assay and about 1,100 (44%) were called active. The set was probably picked from earlier hits. This is one part of the list. Values without a mark were called inactive.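 Rule for the calls: active = inhibition above 50% at 4 µM in the single-point screen; inactive = inhibition of 50% or less.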

The assay is described as follows: blockers of TNF-a NF-kB luciferase induction – cell-based, HEK293T NF-kB-Luc, luminescence, selectivity assay for NOD1/NOD2 signaling inhibitor project, primary screen (AID 1852). The conditions noted are these: TNF-a induced, 14 h, at 4 µM, stronger effect = higher value.
`CCC(=O)NC(c1cccs1)c1cc([N+](=O)[O-])c2cccnc2c1O` (configuration not stated): the inhibition is 86.2% (active). With `COc1ccc(-c2cc(C)no2)cc1S(=O)(=O)N1CCN(c2ccccc2F)CC1` the figure was 49.7%; with `Cc1ccc(NC(=O)COc2ccc(/C=C3/SC(=Nc4ccccc4)N(Cc4cccnc4)C3=O)cc2)cc1`, 14.5%; with `Cc1ccc(OCC(=O)c2cc(C)n(Cc3cccs3)c2C)c([N+](=O)[O-])n1`, 68.2% (active).

For the compound `COc1cccc(/C=C/C(=O)c2ccc(NS(=O)(=O)c3ccc(C)cc3)cc2)c1`, the inhibition is 4.1%.

Take `COc1ccc(-c2csc(NC(=O)c3ccccc3NS(=O)(=O)c3ccc(C)cc3)n2)cc1`: the inhibition was 80.3% (active). Then `CCOc1ccc(/C=C2\C(=O)c3ccccc3OC2c2ccccc2)cc1` (configuration not stated), with -5.4%; and `CCOc1ccc(Nc2nc(N)c3ccccc3n2)cc1`, with -144%. Take `Nc1ccc2c(c1)C(=O)C(=O)c1ccccc1-2`: the inhibition was 97.6% (active). With `CCCc1nc2c(=O)n(C)c(=O)nc-2n(C)n1`, the inhibition was 105% (active). Then `CCCc1nnc(NC(=O)c2nc(S(=O)(=O)Cc3ccc(C)cc3)ncc2Cl)s1`, with 94.4% (active); and `Cc1cc(-c2ccc(C)c(S(=O)(=O)N3CCN(c4ccc(F)cc4)CC3)c2)on1`, with 41%; and `CCOC(=O)c1c(C)nc2sc3c(=O)n(-c4ccc(C(C)=O)cc4)nnc3c2c1-c1ccc(OC)cc1`, with 5.1%. With `Cc1ccc(-c2nn(CCC(=O)O)cc2/C=C\C(=O)c2ccc(Br)cc2)cc1` the figure was 94.7% (active); with `Cc1ccn2cc(-c3cc4ccccc4oc3=O)nc2c1`, -79.5%.

For `O=C(Nc1ccc(S(=O)(=O)N2CCCCC2)cc1)c1ccc(CN2CCOCC2)cc1`, the inhibition was 73.2% (active). For `CCCCc1nc(N2CCN(C(=O)c3ccco3)CC2)c(C#N)c2c1CCCC2`, the inhibition was 29.5%. With `COC(=O)c1ccc(NC(=O)c2ccccc2NS(=O)(=O)c2ccccc2)cc1` the figure was 32.6%; with `Cc1ccc(C(C)C)c(OCc2ccc(-c3nnco3)cc2)c1`, 12.4%; with `Cc1ccc(CSc2nc(-c3ccccc3)c(C#N)c(=O)[nH]2)cc1`, -18%. Then `Nc1ccc(Oc2cccc(Oc3ccc(N)cc3)c2)cc1`, with 54.8% (active). With `O=C(NC1CCCCC1)C(c1cccnc1)N(C(=O)CCl)c1ccc(F)cc1` (configuration not stated) the figure was 69.8% (active). Regarding `Cc1cccc(Sc2c(C=O)c3ccccc3n2C)c1`, the inhibition is 60.5% (active). For `C=CCNc1ncnc2ccc(Br)cc12`, the inhibition is 25.1%. Then `CCC(=O)Nc1ccc(C(=O)Cn2ncc(Cl)c(Cl)c2=O)cc1`, with 56.5% (active). Then `CCN(CC)c1ccc(/C=C/c2cccc[n+]2C)c(OC)c1`, with 66.8% (active); and `O=C(CSc1nnc2ccc3ccccc3n12)N1CCOCC1`, with -57.3%. For the compound `C=CCn1c(Oc2ccc(C(=O)OC)cc2)nc2c1c(=O)n(C)c(=O)n2C`, the inhibition is 47.2%. Then `O=C(Nc1cc(S(=O)(=O)Nc2ccccc2Cl)ccc1O)c1cc2c(s1)CCCC2`, with 36.1%; and `COc1cc(/C=N/NC(=O)c2cc(-c3ccc4c(c3)OCO4)n[nH]2)ccc1O`, with 55.4% (active); and `COc1cccc(/C=C/C(=C2/C(=O)N(c3ccccc3)N=C2C)c2ccccc2)c1OC`, with 7.3%. With `O=S(=O)(/C(=C/c1ccc(C(F)(F)F)cc1)c1nc2ccccc2[nH]1)c1ccccc1` the figure was 72.8% (active); with `Cc1ccc(S(=O)(=O)c2cc3ccccc3oc2=O)cc1`, 29.7%. With `O=c1c2c(nc3c(-c4cccc(Br)c4)c[nH]n13)CCCC2` the figure was 83% (active); with `S=c1[nH]nc(-c2cc(-c3ccccc3)n[nH]2)n1/N=C/C(Br)=C/c1ccccc1`, 105% (active); with `COc1ccc(N=C2NC(=O)/C(=C/c3ccc(O)c(OC)c3)S2)cc1`, 70.8% (active). Turning to `O=C(c1ccc(-c2ccccc2)cc1)N1CCN(c2ccccn2)CC1`, the inhibition is 18.3%. As to `C/C(=N/NC(=S)Nc1cccc(C)c1)c1cccc([N+](=O)[O-])c1`, the inhibition is 6.4%. Then `Cc1c(N=C2C=CC(=O)c3ccccc32)c(=O)n(-c2ccccc2)n1C`, with 76.4% (active); and `Cc1ccccc1NC(=O)C1CCN(c2cc(-c3ccccc3)nc3ncnn23)CC1`, with 46%; and `O=C(c1cc(COc2ccc3ncccc3c2)on1)N1CCCCCC1`, with 31.2%. Then `CCn1nc(NS(=O)(=O)c2ccc([N+](=O)[O-])cc2)c2cc3cccc(C)c3nc21`, with 19.3%; and `COc1cc(OC)cc(C(=O)Nc2nc(-c3ccccc3)c(-c3ccccc3)o2)c1`, with 78.7% (active). For `N#CC1=C(SCC(=O)NC23CC4CC(CC(C4)C2)C3)NC(=O)C(C#N)C12CCCCC2` (configuration not stated), the inhibition was 66.1% (active). Regarding `CCOc1cc(S(=O)(=O)NCc2ccncc2)ccc1Cl`, the inhibition was 48.8%. In the case of `COc1ccc(CN(CCC(c2ccccc2)c2ccc(OC(C)C)cc2)C(=O)CCl)cc1OC` (configuration not stated), the inhibition was -5.8%. Then `N#Cc1c(NC(=O)CSc2ncn[nH]2)sc2c1CCCCC2`, with 73.9% (active); and `COc1ccccc1N1CCN(c2ncc(C(=O)N3CCN(c4cccc(Cl)c4)CC3)c3ccccc23)CC1`, with 21.9%. With `CCCCCCCCCCn1c2c(c(=N)c3c1CCC3)CCC2` the figure was 78.4% (active); with `CCOC(=O)C1CCCN(C(=O)c2ccc3c(=O)n(CCOC)c(=S)[nH]c3c2)C1` (configuration not stated), 21.6%. As to `O=C(c1nnsc1S(=O)(=O)c1ccc(Cl)cc1)N1CCOCC1`, the inhibition was 52% (active).

Consider `Cn1c2c(c(=O)n(C)c1=O)C(C(F)(F)F)(C(F)(F)F)N=C(c1ccc(Cl)cc1)N2`, for which the inhibition is 73.2% (active). As for `CC[n+]1c(C=C2C=C(C)OC(C)=C2)sc2ccccc21`, the inhibition was 57.8% (active). With `Cc1cc(NC(=S)NC(=O)/C=C/c2ccc(S(=O)(=O)N3CCOCC3)cc2)ccc1Br` the figure was -18.3%. Then `Cc1cc(C)nc(OC(C(=O)O)C(OCCc2ccccc2)(c2ccc(F)cc2)c2ccc(F)cc2)n1` (configuration not stated), with -13.2%; and `Cc1cc(Nc2cccc([N+](=O)[O-])c2)n2c(nc3ccccc32)c1C#N`, with 78.7% (active).

Take `CCN1/C(=C/C=C/C=C/C=C/c2sc3ccccc3[n+]2CC)Sc2ccccc21`: the inhibition was 62.2% (active). On to `Cc1ccc(/C=C2\SC(=S)N(C(Cc3ccccc3)C(=O)O)C2=O)cc1` (configuration not stated), for which the inhibition was 25.1%.

With `N#Cc1cccc(NC(=O)Cn2cnc(S(=O)(=O)N3CCc4ccccc43)c2)c1`, the inhibition was 8.2%. With `O=C(Nc1ccc(Cl)c(S(=O)(=O)N2CCOCC2)c1)c1ccc(OCC2CCCO2)cc1` (configuration not stated) the figure was 94.7% (active); with `CC1CCCCN1c1ncnc(N)c1[N+](=O)[O-]` (configuration not stated), 59.2% (active); with `CCc1ccc(N(CC)c2ncnc3nc[nH]c23)cc1`, 82.5% (active). With `Cc1ccc(C)c(N=Nc2ccc(O)c3ncccc23)c1` the figure was 42.5%; with `O=C(Nc1ccccc1C(=O)Nc1nnc(C(F)(F)F)s1)c1ccccc1`, 51% (active); with `O=C(COc1cccc2ccccc12)Nc1ccc(Cl)cc1C(=O)O`, -62.6%. Then `C=CC[n+]1c(-c2ccc(C)cc2)csc1Nc1ccc(NC(C)=O)cc1`, with 99.4% (active); and `CCCCOC(=O)c1[nH]c2c(c1C)C(=O)CC(c1cc(OC)c(OC)c(OC)c1)C2` (configuration not stated), with 47.1%; and `CCCCc1cc(=O)oc2cc(O)cc(O)c12`, with 21.4%.

On to `Oc1c(I)cc(I)c2cccnc12`, for which the inhibition was 89% (active). With `CCN(CC)S(=O)(=O)c1cccc(C(=O)c2c(C)cc3ccccn23)c1` the figure was 27.9%; with `CCOc1ccc(/C=C2/Sc3ccc(C(=O)N4CCOCC4)cc3N(C)C2=O)cc1OC`, 54.9% (active); with `CC(C)C[C@H](NC(=O)c1nc[nH]c1C(=O)N1CCN(C(=O)OC(C)(C)C)CC1)C(=O)OC(C)(C)C`, 2.4%.

With `Cc1csc2ncnc(N3CCN(C(=O)Nc4ccc(OC(F)(F)F)cc4)CC3)c12`, the inhibition was 102% (active). `CC(=O)c1ccc(NC(=O)c2noc3c2CCC3)cc1`: the inhibition was 35.4%.

Regarding `C/C(CC(=O)Nc1cccnc1)=N\NC(=O)c1ccc([N+](=O)[O-])c(Cl)c1`, the inhibition is 15.3%. With `COC(=O)C(=Cc1ccc(OCc2ccc([N+](=O)[O-])cc2)c(OC)c1)C(=O)OC` the figure was 18%.

As to `N#C/C(=C(/O)Cc1cccc2ccccc12)c1nc2ccccc2s1`, the inhibition was 74.8% (active). Then `Cc1ccc2cc(C)c(N3CCC(C)CC3)nc2c1`, with 20.9%; and `O=C1c2cccc(OCC(=O)N3CCCc4ccccc43)c2CCN1Cc1ccc(Br)cc1`, with -77.8%. For `COc1cccc(NS(=O)(=O)c2ccc3c(c2)CCN3C(C)=O)c1`, the inhibition was 41.6%. As to `COc1ccc(C(=O)N2CCCC(N3CCN(c4ccccc4OC)CC3)C2)c(OC)n1` (configuration not stated), the inhibition is 25%. For the compound `CCCC(Oc1ccc(Br)cc1)c1nc2c3cc(OC)c(OC)cc3nc(=S)n2[nH]1` (configuration not stated), the inhibition was 104% (active).

Regarding `Cc1cc(Br)ccc1NC(=O)c1cnc(N2CCN(c3ccccn3)CC2)c2ccccc12`, the inhibition was 73.3% (active). With `Cc1cc(C)c(C)c(S(=O)(=O)N2CCN(c3ncnc4sc(C)c(C)c34)CC2)c1C`, the inhibition was 75.3% (active).

For `CCCCCCc1cc2cc(-c3nnc(-c4ccccc4OC)o3)c(=O)oc2cc1O`, the inhibition is -7.1%.

For the compound `O=C(CN1C(=O)c2ccccc2S1(=O)=O)c1ccc2c(c1)OCCO2`, the inhibition is 95% (active).

For the compound `CCn1nc([N+](=O)[O-])c(C(C#N)c2nc3cc(C(F)(F)F)ccc3s2)c(Cl)c1=O` (configuration not stated), the inhibition is 34.1%.
